HIF-2a inh = blocks HIF-2a reporter activity. 786-0 RCC cells HIF-2a reporter, luciferase luminescence, overnight. inhibition, % at 18.8 µM. actives 0.72% (n = 360,000). AID 624352;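 active = inhibition of the luminescence signal of 40% or more relative to plate controls, in a single-dose primary screen at 18.75 µM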
C8 TRAIL sens = sensitizes caspase-8 expressing cells to TRAIL; NB7+C8 cells + TRAIL, ATPlite viability luminescence; inhibition (viability loss, TRAIL sensitization), % at 10 µM; actives 1% (n = 360,000);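 active = compounds causing at least 50% loss of cell viability in the single-dose screen, relative to plate controls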
Peg3 prom inh = inhibitors of Peg3 promoter | HeLa PEG-Prom luciferase reporter, luminescence, overnight | actives 1.7% (n = 360,000) | AID 588405 | inhibition, % at 20 µM;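 active = inhibition of at least 50% at 20 µM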
PPC-1+TRAIL kill = PPC-1 cancer cell killing with TRAIL present; PPC-1 cells + TRAIL, ATPLite viability luminescence; cell killing (% activity), % at 4 µM or 5 µM; AID 1443; actives 0.41% (n = 220,000);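 active = cell killing above 50% in the first pass at 4 µM, then a duplicate retest at 5 µM averaging 50% or more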
KKLEB tox = counter-screen for CF NF-kB inhibitors: cytotoxicity; AID 602141; actives 0.36% (n = 360,000); KKLEB CF airway cells viability, ATPlite luminescence, overnight; stronger effect = lower value; cells stimulated with P. aeruginosa culture filtrate; activity change (cytotoxicity), % at 5 µM;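 active = corrected activity change at or below -50% at 5 µM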
CF NFkB inh = inhibitors of cystic fibrosis induced NF-kB; AID 588850; actives 0.86% (n = 360,000); inhibition, % at 5 µM; KKLEB NF-kB-GFP reporter, PAF-induced, GFP fluorescence overnight;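 active = at least 50% inhibition at 5 µM, scaled per plate between neutral and stimulator controls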;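 also: PAF is a Pseudomonas aeruginosa culture filtrate used as stimulus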
Mdm2 MdmX conf = confirmation of inhibitors of human Mdm2/MdmX interaction, set 2; actives 99% (n = 740); inhibition, % at 8 µM; shares compounds with HIF-2a inh; AID 504601; SaOS-2 split-luciferase Mdm2/MdmX complementation, luminescence;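 active = mean inhibition of the luminescence signal across two replicates at or above 26 percent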
Target sequence (O15151 whole entry, looked up): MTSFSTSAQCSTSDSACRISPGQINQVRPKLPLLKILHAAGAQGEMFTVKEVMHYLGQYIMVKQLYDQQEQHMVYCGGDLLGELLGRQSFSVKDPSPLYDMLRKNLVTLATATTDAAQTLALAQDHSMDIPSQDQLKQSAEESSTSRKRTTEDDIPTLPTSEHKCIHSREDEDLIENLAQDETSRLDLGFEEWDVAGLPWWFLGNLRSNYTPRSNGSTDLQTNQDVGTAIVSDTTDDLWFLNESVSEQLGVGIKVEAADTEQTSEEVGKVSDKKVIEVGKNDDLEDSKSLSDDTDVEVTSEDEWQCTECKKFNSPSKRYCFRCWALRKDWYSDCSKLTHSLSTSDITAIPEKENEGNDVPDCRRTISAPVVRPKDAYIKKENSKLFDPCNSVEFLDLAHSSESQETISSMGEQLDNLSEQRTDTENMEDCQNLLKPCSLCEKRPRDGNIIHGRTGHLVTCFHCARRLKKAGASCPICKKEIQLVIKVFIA
Target sequence (Q00987 whole entry, looked up): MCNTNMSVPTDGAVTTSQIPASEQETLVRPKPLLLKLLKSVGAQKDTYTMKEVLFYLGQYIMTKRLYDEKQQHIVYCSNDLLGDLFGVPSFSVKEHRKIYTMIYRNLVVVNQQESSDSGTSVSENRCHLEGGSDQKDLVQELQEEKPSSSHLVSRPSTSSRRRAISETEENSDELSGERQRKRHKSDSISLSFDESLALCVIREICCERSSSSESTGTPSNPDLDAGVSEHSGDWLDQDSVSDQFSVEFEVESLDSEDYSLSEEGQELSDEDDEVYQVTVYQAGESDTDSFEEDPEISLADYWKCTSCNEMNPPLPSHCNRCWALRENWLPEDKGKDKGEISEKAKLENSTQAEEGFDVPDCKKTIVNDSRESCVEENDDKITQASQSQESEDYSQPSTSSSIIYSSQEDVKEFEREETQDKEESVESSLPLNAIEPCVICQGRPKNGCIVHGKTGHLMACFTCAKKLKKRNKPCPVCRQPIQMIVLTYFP
HIF-2a inh conf = HIF-2a inhibition, single concentration confirmation; shares compounds with HIF-2a inh; 786-0 RCC cells, HIF-2a luciferase reporter luminescence, overnight; inhibition, % at 18.8 µM; actives 56% (n = 1,800); AID 651580;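 active = mean inhibition across four replicates of at least 40 percent at the single tested concentration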
HIF-1a cs = counter-screen for HIF-2a inhibitors: HIF-1a inhibition in MiaPaCa-2 cells; shares compounds with HIF-2a inh; inhibition, % at 18.8 µM; MiaPaCa-2 HIF-1a luciferase reporter, desferoxamine, overnight; actives 72% (n = 1,800);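 active = mean inhibition of the reporter signal across four replicates at the single tested dose of 50% or more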
Numbers stand for hits; 0 = inactive; - = no result shown. This is a sample that favours compounds with a hit; in the whole collection about 3.1% have one here.

SMILES	HIF-2a inh	C8 TRAIL sens	Peg3 prom inh	PPC-1+TRAIL kill	KKLEB tox	CF NFkB inh	HIF-2a inh conf	HIF-1a cs	others
O=C(OCn1ncc(Cl)c(Cl)c1=O)c1ccc(C(F)(F)F)cc1	93.3	78.4	105.4	0	0	0	60.4	104.5	Mdm2 MdmX conf=103.0
COc1ccc(C=C2C=C(C(C)(C)C)C(=O)C(C(C)(C)C)=C2)cc1OC	82	87	105	-	0	0	65	103
COc1ccc(/C=C2\CCc3ccccc3C2=O)cc1OC	0	0	0	0	0	0	-	-
C[C@H]1[C@H](c2ccccc2)C[C@@H](C(=O)O)C1(C)C	0	0	0	-	0	0	-	-
CCOc1ccc2nc(NC(=O)Nc3ccccc3)sc2c1	0	0	0	0	0	0	-	-
CC(=O)c1ccc(Nc2nc(C(N)C3CCCCC3)cs2)cc1 (configuration not stated)	0	0	0	-	0	0	-	-
COc1ccc(C(=O)O/N=C2\C(=O)N(C)c3ccccc32)cc1	0	0	0	-	0	0	-	-
CSc1nc(C2CC2)cc(-c2cccs2)c1C#N	51.1	0	56.9	0	-62.8	93.7	0	0
CCSc1nc2nccnc2c(=O)[nH]1	0	0	0	-	0	0	-	-
CCOC(=O)c1nnc(-c2ccccc2)nc1Sc1c(Cl)cccc1Cl	62.5	0	64.0	0	0	0	0	65.3
O=C(c1ccco1)N1CCN(c2ncnc3scc(-c4ccccc4)c23)CC1	0	0	0	0	0	0	-	-
Cn1nnc2cc(NC(=O)Nc3ccccc3F)ccc21	0	0	0	-	0	0	-	-
CC(=O)/C=C\c1cn(-c2ncc(C(F)(F)F)cc2Cl)c2ccccc12	60.9	0	0	0	0	0	0	0
CCOC(=O)N1C2=NC(C(=O)OC)=C(C(=O)OC)[C@@H]3N(C)c4ccc(OC)cc4[C@]23C[C@H]1C(=O)OC	0	0	0	-	0	0	-	-
O=C(O)c1ccccc1NC(=O)C(Cc1ccccc1)N1C(=O)c2ccccc2C1=O (configuration not stated)	42	0	0	-	0	0	0	0
COc1cc2oc(=O)cc(CN3CCCCC3)c2cc1Cl	0	0	0	-	0	0	-	-
CN(C(=O)CSc1cc(C(=O)c2nccn2C)c2ccccc2n1)c1ccccc1	50	0	0	0	0	0	0	52
FC(F)(F)c1cnc(NNC(=S)Nc2ccc(Cl)cc2)c(Cl)c1	47.9	0	0	0	0	0	52.4	0
Cc1nc2cc(-c3ccccc3)nn2c(C)c1CCC(=O)N1CCN(c2ccccc2)CC1	69	0	0	0	0	0	79	53
CCOc1ccc(-c2cc(CCCC(=O)Nc3cc(OC)ccc3OC)no2)cc1	57	0	0	0	0	0	79	52
CCNC(=O)c1cc2c(=O)n3cccc(C)c3nc2n(CCc2ccccc2)c1=N	0	0	0	0	0	0	-	-
O=C(N/N=C/c1ccc([N+](=O)[O-])s1)c1ccccc1Br	69.6	0	0	0	0	0	75.5	91.4
CCn1c(C)nc2cc(C(=O)OC)ccc21	0	0	0	-	0	0	-	-
CN1CCN(c2ccc(NC(=O)c3cc4ccccc4o3)cc2)CC1	0	0	0	-	0	0	-	-
O=C(Nc1ccc(N2CCN(C(=O)c3ccccc3)CC2)cc1)c1ccc(Br)o1	0	0	0	0	0	0	-	-
SMILES	HIF-2a inh	C8 TRAIL sens	Peg3 prom inh	PPC-1+TRAIL kill	KKLEB tox	CF NFkB inh	HIF-2a inh conf	HIF-1a cs	others
O=C(NCc1cccnc1)/C(=C/c1ccc(-c2ccc(Cl)cc2)o1)S(=O)(=O)c1ccccc1	90.4	0	100.8	0	-54.4	72.6	98.7	103.7	Mdm2 MdmX conf=102.2
CC(C)[C@H](NS(=O)(=O)c1ccccc1)C(=O)OCC(=O)N1N=C(c2ccc(Cl)cc2)CC1c1ccco1 (some centres not stated)	50	0	0	0	0	0	0	89
Cc1ccc(N(CC(=O)NCCc2ccccc2)C(=O)CCC(=O)Nc2cc(C)ccn2)cc1	0	0	0	-	0	0	-	-
Cc1noc(/C=C/c2cccnc2)c1[N+](=O)[O-]	48	0	0	-	0	0	0	56
Cc1ccc(C(=O)OCn2ncc(Cl)c(Cl)c2=O)cc1	92.0	93.8	102.0	0	-93.8	92.3	98.0	107.0
COc1ccc(OC)c(NC(=O)c2nc(S(=O)(=O)Cc3ccccc3)ncc2Cl)c1	89	96	106	-	-105	89	99	104	Mdm2 MdmX conf=103
O=C(CCl)N(c1ccc(Cl)cc1)c1c[nH]c2ccccc12	94.7	88.8	103.2	0	-88.9	83.6	96.0	107.0	Mdm2 MdmX conf=103.0
CC(=O)NC1(C(Cl)(Cl)Cl)Oc2ccccc2O1	47.0	0	0	0	0	0	0	0
CC(=NNC(=S)N1CCN(c2ccccn2)CC1)c1ccccn1	0	0	0	-	0	0	-	-
CC(C(=O)N1CCCC1)N(C)CC(=O)Nc1cccc(F)c1 (configuration not stated)	0	0	0	-	0	0	-	-
Cc1ccc(-c2nc3[nH]c(=O)cc(NC(=O)c4cccs4)n3n2)cc1	0	0	0	0	0	0	-	-
O=S1(=O)C=C(Sc2nnc(-c3ccccc3)o2)c2ccccc21	95.5	73.1	109.7	0	-71.5	97.2	-	-	Mdm2 MdmX conf=99.7
CCOc1ccc(C2/C(=C(/O)c3ccc(S(=O)(=O)N4CCCCC4)cc3)C(=O)C(=O)N2CCCOC)cc1OC (configuration not stated)	0	0	0	-	0	0	-	-
CC(=O)/C=C1\OCc2ccccc21	0	0	-	-	-	-	-	-
CCOc1ccc(-c2cc(CCCC(=O)Nc3cccc(OC)c3)no2)cc1	42	0	0	0	0	0	52	70
COC(=O)COc1ccc(S(=O)(=O)N2CCc3ccccc3C2)cc1C	76.2	0	0	0	0	0	0	0
COc1cc(CNC(C)(C)CO)cc(Br)c1OCc1ccccc1	0	0	0	0	0	0	-	-
CC(=O)CC1OC(=O)C(Br)=C1NCc1ccccc1 (configuration not stated)	42	0	104	0	0	0	0	76
CC(C)NC(=O)c1c(O)c2ccccc2[nH]c1=O	0	0	0	0	0	0	-	-	Mdm2 MdmX conf=92.0

Screening results deposited in PubChem by Sanford-Burnham Center for Chemical Genomics.
